Most compounds without a hit are left out; they make up all but 4.7% or so of the library.
TRHR PAM: allosterically enhances the human TRH receptor; TRHR cells, fluo-8 calcium fluorescence, EC20 TRH enhancement; enhancement, % at 2 µM; actives 0.66% (n = 360,000); AID 493056; in the data active = enhancement above about 30%; note: 0% is about no effect
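Enhancer read-out: after compound pinning and an initial kinetic agonist-mode read, an EC20 of TRH (10 nM final) was injected and fluo-8 calcium signal (Ex 480/Em 530) followed at 1 s/cycle for 100 cycles in TRHR-expressing cells.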
D1 ag: human D1 receptor agonism; P21728; actives 1% (n = 360,000); activation, % at 2 µM; HEK293 T-REx D1 cells, calcium flux, agonist mode; note: 0% is about no effect
Target sequence (P21728 whole entry, looked up): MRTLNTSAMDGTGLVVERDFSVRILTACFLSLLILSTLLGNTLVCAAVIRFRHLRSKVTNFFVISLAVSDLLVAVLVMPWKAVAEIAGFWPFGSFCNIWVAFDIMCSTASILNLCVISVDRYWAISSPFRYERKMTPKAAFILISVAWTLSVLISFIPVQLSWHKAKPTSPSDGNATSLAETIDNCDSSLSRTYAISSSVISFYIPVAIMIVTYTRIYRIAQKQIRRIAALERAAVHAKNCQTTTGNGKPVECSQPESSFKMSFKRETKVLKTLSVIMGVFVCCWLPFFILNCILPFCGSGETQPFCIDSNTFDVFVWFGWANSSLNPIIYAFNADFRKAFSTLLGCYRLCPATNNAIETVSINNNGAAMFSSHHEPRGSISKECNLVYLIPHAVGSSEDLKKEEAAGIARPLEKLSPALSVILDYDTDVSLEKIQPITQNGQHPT
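Tetracycline-induced HEK293 TREx D1 cells, force-coupled to calcium signalling, were dye-loaded with a no-wash calcium kit. Compound was pin-added after a 10 s baseline. Fluorescence was read kinetically at 1 cycle/s for 180 s, with calcium rises flagged as agonism.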
D1 potentiator: enhances dopamine response at the human D1 receptor; P21728; HEK293 TREx D1 cells, calcium flux, dopamine EC20 potentiation; potentiation, % at 10 µM; actives 0.036% (n = 360,000); AID 504651; in the data active = potentiation above about 30%; note: 0% is about no effect
TRHR ag: TRH receptor (human) agonism. TRHR cells, calcium flux fluo-8, FDSS agonist mode. P34981. actives 0.18% (n = 360,000). activation, % at 2 µM; note: 0% is about no effect
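Fluo-8-loaded TRHR cells; 10 s baseline, compound added, kinetic Ca2+ fluorescence read 1/s, agonist mode.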
D1 antag: human D1 dopamine receptor antagonism; P21728; HEK293 TREx D1 cells, calcium flux, dopamine EC80; active compounds read low; activity change, negative = inhibition, % at 10 µM; actives 3.2% (n = 360,000); AID 504652; in the data active = activity change below about -30%; note: % is set by controls: 0 for no effect and ±100 for the full control effect
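Allosteric or orthosteric antagonism assessed as attenuation of the calcium response to EC80 dopamine, added 180 s after compound, in induced HEK293 Trex D1 cells loaded with no-wash calcium dye.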
Active calls of the source: *; . = no result given. Cut-off read from the data, not from the text of the source, unless noted: active = activation above about 30%; inactive = the rest.

SMILES	TRHR PAM	D1 ag	D1 potentiator	TRHR ag	D1 antag
Cc1cc(=O)oc2c3c(cc(OCC(=O)NCc4ccccc4)c12)OC(C)(C)CC3	-12	2	-6	2	-32*
CC1CCN(CCCNC(=O)c2ccc3c(=O)n(Cc4ccc(Cl)cc4)c(=S)[nH]c3c2)CC1	-7	12	-8	1	0
CN1CCS/C1=C/C=C1/SC(=S)N(Cc2ccccc2)C1=O	-11	55*	-12	26	-1
Cc1ccccc1Nc1sc(C(=O)c2ccccc2)c(N)c1S(C)(=O)=O	-2	11	-3	-1	2
CC1CN(C)C(C)C/C1=N\Oc1ccc([N+](=O)[O-])cc1 (configuration not stated)	-9	4	-7	3	-31*
CCCCCOc1ccc(C(=O)CCC(=O)N2CCCC2)cc1	-2	36*	-7	0	-7
O=C(O)C(=O)/C(=C\c1cccc2ccccc12)c1ccc2ccccc2n1	-2	31*	-3	3	3
CCN(CC)c1ccc(/C=N/Nc2nc3ccccc3[nH]2)cc1	2	1	-2	0	-62*
CCN(CC)CCn1c2ccc(F)cc2c2nc(C)sc21	-1	-3	-1	-1	-5
CSc1ccc(C2NC(=O)c3c(sc4c3CCN(C)C4)N2)cc1 (configuration not stated)	0	34*	.	-1	7
CC(C)CN(CC(C)C)C(=O)COc1ccccc1C(N)=O	4	4	-1	0	-35*
O=S1(=O)NC(CC2=CCCCC2)C2CCCCC2O1 (configuration not stated)	-10	2	-10	-1	-19
COc1ccc(CC(=O)Nc2sc3c(c2C(=O)Nc2ccc(C)cc2)CCCCC3)cc1	-3	-3	1	1	9
O=C(COC(=O)c1cccc([N+](=O)[O-])c1)Nc1ccc(Cl)cn1	-5	3	-14	1	5
COc1ccc2c(CNCCc3ccc(SC)cc3)c(C(=O)O)n(Cc3ccc(F)cc3)c2c1	-5	1	-1	2	11
CCOc1ccc(NC(=O)Cn2nc(CC)n3c(cc4sccc43)c2=O)cc1	7	1	-3	0	-1
COC(=O)c1ccc(NC(=O)CC2C(=O)N(c3ccc(Cl)cc3)C(=O)N2Cc2cccs2)cc1 (configuration not stated)	3	1	-3	1	-13
Cc1ccc(N=Cc2c(O)c3ccccc3n(C)c2=O)cc1	-15	-1	2	0	5
Cc1oc2ccc(O)c(CN(C)Cc3ccccc3)c2c1C(=O)Nc1cccc(C(F)(F)F)c1	3	1	-3	-1	8
CC(=O)c1cccc(NC(=O)NC2CCCc3ccccc32)c1 (configuration not stated)	-7	3	-8	1	1
Cc1ccc(NC(=O)c2ccc(OC(=O)c3ccco3)cc2)cc1	-12	1	-3	1	-2
COc1ccc(Cn2c(O)c(C=Nc3ccc(OC)cc3)c3ccccc3c2=O)cc1	-4	2	2	1	5
Cc1ccccc1C(=O)Nc1cccc(C(=O)OCc2cc(=O)n3nc(C4CC4)sc3n2)c1	-3	0	0	-1	-18
CC(C)CCNC(=O)c1ccc(NC(=O)N2CCCCc3ccccc32)cc1	2	0	-2	0	24
COc1cc2c3nnc(-c4ccc(F)cc4)c-3cn(Cc3ccccc3F)c2cc1OC	7	4	-4	0	-53*
SMILES	TRHR PAM	D1 ag	D1 potentiator	TRHR ag	D1 antag
CCOC(=O)c1ccccc1NC(=O)COC(=O)CC(C)(C)CC1=NS(=O)(=O)c2ccccc2N1	3	14	0	-1	-37*
CCc1ccccc1NC(=O)CN1C(=O)c2cccnc2Oc2ccc(Cl)cc21	-4	1	-3	-1	-36*
CCc1ccc(C(=O)C(C)OC(=O)c2nn(C)c(=O)c3ccccc23)cc1 (configuration not stated)	9	35*	-8	0	-15
COc1ccc(NC(=O)c2ccco2)cc1NC(=O)c1ccc(OC(C)C)cc1	43*	3	-7	-1	-11
CCOC(=O)c1ccc(COC(=O)CNC(=O)CNC(=O)Cc2ccccc2)cc1	2	3	-1	-1	6
Cc1cc(/C=N/NC(=O)COc2cccc3cccnc23)c(C)n1-c1ccc(O)cc1	5	0	5	1	-15
Cc1cc(/C=C2/NC(=O)N(Cc3ccccc3F)C2=O)c(C)n1-c1ccccn1	3	2	-3	0	-43*
COc1ccc(Br)cc1C1NC(c2ccc3c(c2)OCO3)=CC(c2cc(Cl)ccc2O)N1 (configuration not stated)	-5	25	4	4	-15
COc1ccc(CN2CC(=O)N(c3ccc(C)c(C)c3)C2=S)cc1OC	2	6	-11	1	-36*
CC(C)(C)OC(=O)N1CCC(c2c(C(=O)N3CCN(C4CCCCC4)CC3)cnn2-c2cccc(Cl)c2)CC1	21	0	1	7	-7
Cc1cc(=O)[nH]c(SCC(=O)Nc2cccc(C(F)(F)F)c2)n1	-2	2	0	0	-32*
COc1ccc(CCn2cc(C#N)c(=O)[nH]c2=O)cc1OC	38*	0	-3	1	20
CS(=O)(=O)N1CCC(C(=O)Nc2cc(Cl)c(Cl)cc2Cl)CC1	-12	6	1	0	-34*
CCCSCCCNC(=O)Cn1cc2c(n1)CCC(C)C2 (configuration not stated)	-1	0	-1	-1	-2
CCc1nc(-c2cc(S(=O)(=O)N3CCN(c4ccccc4F)CC3)ccc2OC)no1	-3	7	-5	0	5
COCCNC(=O)c1cccc(C)c1[N+](=O)[O-]	2	1	0	0	-33*
Cc1nn2c(C(F)(F)F)cc(-c3ccc(OC(C)C)cc3)nc2c1C#N	6	0	-4	-1	2
CCNC(=S)N(Cc1cc2cc(C)cc(C)c2[nH]c1=O)C1CCCC1	5	0	-4	0	-47*
Nn1c(SCC(=O)Nc2ccc3c(c2)OCCO3)nnc1-c1cccnc1	-5	2	-1	0	-37*
COc1ccc(CCn2c(=N)c(C(=O)NC3CCCC3)cc3c(=O)n4ccccc4nc32)cc1OC	-2	1	-2	1	8
CC(=O)NC(c1ccco1)c1cc(Cl)c2ccc(N3CCCCC3)nc2c1O (configuration not stated)	-3	7	11	3	23
CC(C)C(=O)Nc1ccc(-c2csc(-c3ccccc3)n2)cc1	7	1	-3	0	-38*
CC(C)(C)NC(=O)C(c1ccccn1)N(C(=O)c1ccc2c(c1)OCCO2)C1CCCC1 (configuration not stated)	5	0	-1	0	-39*

Screens (PubChem)
